Where “and” joins values, the source holds several entries; their conditions need not be identical. Equal entries are not always repeated. Some compounds were tested as several samples or in several runs, with calls that do not always agree. Calls of active or inactive are those of the source. Rule for the calls: active = hit-call score of the fitted dose curve at least 0.9, where 1 is the maximum; inactive = score below 0.9.
Key:
[1] = BSK_3C_SRB: Viability Assessment in the BioMAP Diversity Plus: 3C Assay (AID 2283023); conditions: primary human endothelial cells (HUVEC);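 note: cells read 24 h after compound dosing; fitted both ways against DMSO so a hit may be signal rise or drop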
In short: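 Absorbance at 560 nm of sulforhodamine B-stained (0.1%) total protein served as a cytotoxicity readout in human umbilical vein endothelial cells, 24 h after chemical treatment. Signal was fitted bidirectionally relative to DMSO.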

[2] = read-out: Matrix Metallopeptidase 1 (MMP1), MMP1 (gene 4312); test: BSK_BE3C_MMP1: BioMAP Diversity Plus: BE3C Assay for Matrix Metallopeptidase 1 (MMP1) Biomarker Activity (AID 2283024); conditions: primary human bronchial epithelial cells; actives raise or lower the signal
In short: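 ELISA read-out of MMP1 in human lung bronchial epithelial primary cultures, 24 h post-dose; bidirectional curve fit vs DMSO baseline, gain or loss of signal scored.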

[3] = BSK_3C_Vis: BioMAP Diversity Plus: 3C Assay for Morphology Visualization (AID 2283025); conditions: primary human endothelial cells (HUVEC);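 note: fitted both ways so gain or loss versus DMSO counts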;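 for AC50: light microscopy image of cell morphology used as background control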
In short: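 HUVEC, 3C system; light microscopy of morphology at 24 h post-dose. Bidirectional fit vs DMSO baseline. Secondary readout, background-control function.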

[4] = read-out: Pselectin, SELP (gene 6403); test: BSK_4H_Pselectin: BioMAP Diversity Plus: 4H Assay for Pselectin Biomarker Activity (AID 2283026); conditions: primary human endothelial cells (HUVEC); actives raise or lower the signal
In short: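 HUVEC, 24 h chemical exposure; P-selectin read by ELISA. Bidirectional curve fit vs DMSO baseline; gain or loss of signal scored.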

[5] = BSK_BE3C_SRB: Viability Assessment in the BioMAP Diversity Plus: BE3C Assay (AID 2283028); conditions: primary human bronchial epithelial cells;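 for AC50: fitted both ways so AC50 may mark signal gain or loss versus DMSO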
In short: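 Cells (human bronchial epithelial, primary) are treated with chemicals, and after 24 h the parallel cultures are fixed in 10% TCA. These are then stained with 0.1% SRB and read at 560 nm. Gain or loss of signal is fitted relative to DMSO.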

[6] = read-out: Thrombomodulin, THBD (gene 7056); test: BSK_3C_Thrombomodulin: BioMAP Diversity Plus: 3C Assay for Thrombomodulin Biomarker Activity (AID 2283029); conditions: primary human endothelial cells (HUVEC); actives raise or lower the signal
In short: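 HUVEC, 3C conditions; compound 24 h; thrombomodulin by ELISA; bidirectional curve fit vs DMSO baseline; parallel SRB total-protein staining for cytotoxicity.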

[7] = read-out: Urokinase-type plasminogen activator receptor (uPAR), PLAUR (gene 5329); test: BSK_4H_uPAR: BioMAP Diversity Plus: 4H Assay for Urokinase-type plasminogen activator receptor (uPAR) Biomarker Activity (AID 2283030); conditions: primary human endothelial cells (HUVEC); actives raise or lower the signal
In short: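 Cell-surface uPAR ELISA signal, measured 24 h after dosing human umbilical vein endothelial cells, was analyzed with bidirectional fitting relative to DMSO. Parallel SRB staining of total protein tracked overt cytotoxicity.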

[8] = read-out: Vascular endothelial growth factor receptor 2 (Homo sapiens) (UniProt P35968); test: BSK_4H_VEGFRII: BioMAP Diversity Plus: 4H Assay for Vascular endothelial growth factor receptor 2 (VEGFR2) Biomarker Activity (AID 2283031); conditions: primary human endothelial cells (HUVEC); actives raise or lower the signal
In short: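 ELISA read-out of VEGFRII in primary human umbilical vein endothelium, taken 24 h after chemical treatment. Responses are expressed relative to DMSO, with bidirectional fitting.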

[9] = read-out: Human Leukocyte Antigen - DR isotype (HLADR), HLA-DRA (gene 3122); test: BSK_BE3C_HLADR: BioMAP Diversity Plus: BE3C Assay for Human Leukocyte Antigen - DR isotype (HLADR) Biomarker Activity (AID 2283032); conditions: primary human bronchial epithelial cells; actives raise or lower the signal
In short: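 Primary human bronchial epithelial cells (BE3C); 24 h chemical exposure; HLA-DR by ELISA; bidirectional curve fit vs DMSO baseline.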

[10] = read-out: Vascular cell adhesion molecule 1 (VCAM1), VCAM1 (gene 7412); test: BSK_4H_VCAM1: BioMAP Diversity Plus: 4H Assay for Vascular cell adhesion molecule 1 (VCAM1) Biomarker Activity (AID 2283033); conditions: primary human endothelial cells (HUVEC); actives raise or lower the signal
In short: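 HUVEC, 24 h post-dose; VCAM-1 by ELISA. Bidirectional curve fit vs DMSO baseline. Parallel SRB total-protein stain (0.1% SRB after 10% TCA fixation, 560 nm) for cytotoxicity.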

[11] = read-out: Interferon-gamma inducible Protein 10 (IP10), CXCL10 (gene 3627); test: BSK_BE3C_IP10: BioMAP Diversity Plus: BE3C Assay for Interferon-gamma inducible Protein 10 (IP10) Biomarker Activity (AID 2283034); conditions: primary human bronchial epithelial cells; actives raise or lower the signal
In short: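 ELISA readout of IP-10 in BE3C system: primary human bronchial epithelial cells, 24 h post-dosing; bidirectional curve fit vs DMSO baseline.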

[12] = read-out: Monokine induced gamma interferon (MIG), CXCL9 (gene 4283); test: BSK_BE3C_MIG: BioMAP Diversity Plus: BE3C Assay for Monokine induced gamma interferon (MIG) Biomarker Activity (AID 2283035); conditions: primary human bronchial epithelial cells; actives raise or lower the signal
In short: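 Dose cells (human primary bronchial epithelial), incubate 24 h, quantify MIG by ELISA, then fit concentration–response in both directions relative to DMSO control.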

[13] = read-out: Transforming growth factor beta 1 (TGFb1), TGFB1 (gene 7040); test: BSK_BE3C_TGFb1: BioMAP Diversity Plus: BE3C Assay for Transforming growth factor beta 1 (TGFb1) Biomarker Activity (AID 2283036); conditions: primary human bronchial epithelial cells; actives raise or lower the signal
In short: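 Read-out: ELISA for TGF-b1 in primary human bronchial epithelial cultures, 24 h post-dose. Bidirectional curve fitting vs DMSO control; gain or loss of signal both scored.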

[14] = read-out: Urokinase-type plasminogen activator receptor (uPAR), PLAUR (gene 5329); test: BSK_BE3C_uPAR: BioMAP Diversity Plus: BE3C Assay for Urokinase-type plasminogen activator receptor (uPAR) Biomarker Activity (AID 2283039); conditions: primary human bronchial epithelial cells; actives raise or lower the signal
In short: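 ELISA readout of uPAR on human lung primary bronchial epithelial cells, 24 h post-dosing. Bidirectional curve fit relative to DMSO vehicle baseline; gain or loss of signal both scored.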

[15] = read-out: Interleukin-6 (IL6), IL6 (gene 3569); test: BSK_CASM3C_IL6: BioMAP Diversity Plus: CASM3C Assay for Interleukin-6 (IL6) Biomarker Activity for (AID 2283040); conditions: primary human coronary artery smooth muscle cells; actives raise or lower the signal
[16] = read-out: Interleukin-8 (IL8), CXCL8 (gene 3576); test: BSK_CASM3C_IL8: BioMAP Diversity Plus: CASM3C Assay for Interleukin-8 (IL8) Biomarker Activity (AID 2283042); conditions: primary human coronary artery smooth muscle cells; actives raise or lower the signal;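 note: IL-8 protein level quantified by ELISA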
[17] = read-out: Human Leukocyte Antigen - DR isotype (HLADR), HLA-DRA (gene 3122); test: BSK_CASM3C_HLADR: BioMAP Diversity Plus: CASM3C Assay for Human Leukocyte Antigen - DR isotype (HLADR) Biomarker Activity (AID 2283043); conditions: primary human coronary artery smooth muscle cells; actives raise or lower the signal;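 note: cell-surface HLA-DR protein level quantified by ELISA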
[18] = read-out: Macrophage colony-stimulating factor (MCSF), CSF1 (gene 1435); test: BSK_CASM3C_MCSF: BioMAP Diversity Plus: CASM3C Assay for Macrophage colony-stimulating factor (MCSF) Biomarker Activity (AID 2283044); conditions: primary human coronary artery smooth muscle cells; actives raise or lower the signal;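 note: M-CSF protein amount quantified by ELISA after 24 h exposure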
[19] = read-out: Low-density lipoprotein receptor (LDLR), LDLR (gene 3949); test: BSK_CASM3C_LDLR: BioMAP Diversity Plus: CASM3C Assay for Low-density lipoprotein receptor (LDLR) Biomarker Activity (AID 2283045); conditions: primary human coronary artery smooth muscle cells; actives raise or lower the signal;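 note: LDLR protein level on the cell surface quantified by ELISA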
[20] = read-out: Monocyte Chemoattractant Protein-1 (MCP1), CCL2 (gene 6347); test: BSK_CASM3C_MCP1: BioMAP Diversity Plus: CASM3C Assay for Monocyte Chemoattractant Protein-1 (MCP1) Biomarker Activity (AID 2283046); conditions: primary human coronary artery smooth muscle cells; actives raise or lower the signal;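 note: MCP-1 level quantified by ELISA 24 h after dosing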

Measured: AC50

CC(C)C(=O)C(C)C
inactive: all assays above

CN1C(=O)N(C)C(O)C1O (stereo unspecified)
not listed: [3] | [13]
inactive: all other assays above

N#[N+]c1ccc2c(S(=O)(=O)[O-])cccc2c1O
inactive: all assays above

CCOC(=O)c1ccccc1C(=C1C=C(Br)C(=O)C(Br)=C1)c1cc(Br)c(O)c(Br)c1
active: [1] 21.7 µM and 23.7 µM | [4] 21.9 µM and 19.8 µM | [5] 12.5 µM | [6] 18.5 µM and 19.2 µM | [7] 15.6 µM and 15.8 µM | [9] 4.71 µM and 4.54 µM | [10] 20.6 µM and 20.1 µM | [11] 3.73 µM and 3.06 µM | [12] 5.86 µM and 5.17 µM | [14] 7.89 µM and 4.27 µM | [20] 17.4 µM and 20 µM
inactive: [2] | [5] | [8] | [15] | [16] | [17] | [18] | [19]

CCO[Si](CCCN=C=O)(OCC)OCC
inactive: all assays above

CC1OC1C1CCC2(C)OC2C1 (stereo unspecified)
active: [7] 90.7 nM
inactive: all other assays above

C=C[Si](OC(C)=O)(OC(C)=O)OC(C)=O
active: [19] 1.25 µM
inactive: [1] | [2] | [4] | [5] | [6] | [7] | [8] | [9] | [10] | [11] | [12] | [14] | [15] | [16] | [17] | [18] | [19] | [20]

CCCCC/C=C\C/C=C\CCCCCCCC(=O)OC
active: [3] 37.5 µM | [4] 20 µM | [9] 18.8 µM | [10] 36.2 µM | [11] 24.9 µM | [12] 38.5 µM | [15] 20 µM | [17] 20 µM | [18] 20 µM | [19] 28.7 µM | [20] 33.7 µM
inactive: [1] | [2] | [5] | [6] | [7] | [8] | [13] | [14] | [16]

C=CCOc1c(Br)cc(Br)cc1Br
inactive: [8] | [12]
active: [1] 29.3 µM | [2] 3.97 µM | [3] 14.1 µM | [4] 20 µM | [5] 31.4 µM | [6] 3.97 µM | [7] 31000 nM | [9] 29 µM | [10] 31.5 µM | [11] 30.9 µM | [13] 6.57 µM | [14] 25.2 µM | [15] 27.5 µM | [16] 27.1 µM | [17] 26.8 µM | [18] 28.3 µM | [19] 20 µM | [20] 32.3 µM

CCCCCCCCc1ccc(Nc2ccc(CCCCCCCC)cc2)cc1
inactive: all assays above

c1ccc(-c2ccccn2)nc1
inactive: all assays above
